Experimental data published in PubChem BioAssay (Tox21).
Inconclusive results are not listed. A call without a number means that no potency is given here. The source made the active and inactive calls. Unless noted, the call rests on the fitted dose curve; in most records, active means well fitted curve in the direction sought with a large enough effect in the repeat runs; inconclusive means weak or mixed curves; inactive means no such curve, though single readings can be large; an effect the other way counts as inactive or inconclusive.

Tests used:
[1] = qHTS RealTime-Glo MT Cell Viability Assay in HEK293 cells - 0 hour (AID 1224880); further: top concentration of the series differs between compounds; nearly all actives have a fitted effect of over 45% in size
Method in brief: (§1)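 HEK293 cells mixed with RealTime-Glo reagents (NanoLuc plus cell-permeant prosubstrate) at 600 cells/well, preincubated 5 h at 37 C/5% CO2, then given 23 nL compound in DMSO. Nonlytic luminescence from viable cells was read at 0, 8, 16, 24, 32 and 40 h.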

[2] = A CellTox Green Cytotoxicity Assay to monitor cytotoxicity in HepG2 cells - 0 hour (AID 1224882); further: nearly all actives have a fitted effect of over 35% in size
Method in brief: (§2)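 HepG2 cells were seeded together with the CellTox Green dye at 600 cells/well, left 5 h at 37 C/5% CO2, then given compounds in DMSO. Fluorescence from dye bound to dead-cell DNA was read repeatedly over 40 h of treatment at 37 C.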

[3] = A CellTox Green Cytotoxicity Assay to monitor cytotoxicity in HepG2 cells - 32 hour (AID 1224883); further: nearly all actives have a fitted effect of over 50% in size; further: potency means the concentration at half of the fitted maximal effect
Method in brief: as §2

[4] = A CellTox Green Cytotoxicity Assay to monitor cytotoxicity in HEK293 cells - 8 hour (AID 1224884); further: nearly all actives have a fitted effect of over 35% in size
Method in brief: (§3)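 HEK293 cells premixed with CellTox Green dye were seeded at 600 cells/well and left 5 h at 37 C/5% CO2 before pin transfer of 23 nL compound in DMSO. Fluorescence from dye bound to dead-cell DNA was read during 40 h treatment.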

[5] = qHTS RealTime-Glo MT Cell Viability Assay in HepG2 cells - 16 hour (AID 1224885); further: nearly all actives have a fitted effect of over 50% in size
Method in brief: (§4)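 Luminescence read-out: viable HepG2 cells reduce a prosubstrate to a NanoLuc substrate, giving a signal proportional to live cell number. Reads taken at 0, 8, 16, 24, 32 and 40 h of compound exposure at 37 C.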

[6] = qHTS RealTime-Glo MT Cell Viability Assay in HEK293 cells - 24 hour (AID 1224886); further: nearly all actives have a fitted effect of over 50% in size; further: potency means the concentration at half of the fitted maximal effect
Method in brief: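 Nonlytic real-time viability readout: viable cells convert prosubstrate to NanoLuc substrate, giving luminescence proportional to live cell number. HEK293, 600 cells/well, compound added after 5 h, continuous culture at 37 C.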

[7] = qHTS RealTime-Glo MT Cell Viability Assay in HEK293 cells - 8 hour (AID 1224887); further: nearly all actives have a fitted effect of over 50% in size; further: potency means the concentration at half of the fitted maximal effect
Method in brief: as §1

[8] = A CellTox Green Cytotoxicity Assay to monitor cytotoxicity in HEK293 cells - 16 hour (AID 1224888); further: nearly all actives have a fitted effect of over 35% in size
Method in brief: as §3

[9] = qHTS RealTime-Glo MT Cell Viability Assay in HepG2 cells - 0 hour (AID 1224889); further: nearly all actives have a fitted effect of over 50% in size
Method in brief: as §4

[10] = A CellTox Green Cytotoxicity Assay to monitor cytotoxicity in HepG2 cells - 8 hour (AID 1224890); further: nearly all actives have a fitted effect of over 45% in size
Method in brief: as §2

[11] = qHTS assay to identify small molecule antagonists of the estrogen receptor alpha (ER-alpha) signaling pathway using the BG1 cell line in the presence of 0.1 nM 17-beta-estradiol - cell viability counter screen (AID 1259241); further: nearly all actives have a fitted effect of over 40% in size
Method in brief: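 Estradiol-stimulated (0.1 nM) VM7Luc4E2 cells exposed to compounds 22 hr; viability measured by fluorescence of cleaved CellTiter-Fluor substrate after 30 min.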

[12] = qHTS assay to identify small molecule antagonists of the androgen receptor (AR) signaling pathway using the MDA cell line in the presence of 0.5 nM R1881 - cell viability counter screen (AID 1259242); further: nearly all actives have a fitted effect of over 45% in size
Method in brief: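 MDA-kb2 cells (human breast carcinoma, stably carrying MMTV-luciferase reporter) were exposed to compounds with 0.5 nM R1881 (final) for 16 hr at 37C, 0% CO2; viability then read as live-cell protease fluorescence (CellTiter-Fluor, 30 min) in the same wells.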

[13] = molecular target: Estrogen receptor (Homo sapiens) (UniProt P03372); assay: qHTS assay to identify small molecule antagonists of the estrogen receptor alpha (ER-alpha) signaling pathway using the BG1 cell line in the presence of 0.1 nM 17-beta-estradiol (AID 1259244); further: nearly all actives have a fitted effect of over 50% in size; further: potency means the concentration at half of the fitted maximal effect
Sequence of Estrogen receptor (Homo sapiens) (P03372 whole entry, looked up): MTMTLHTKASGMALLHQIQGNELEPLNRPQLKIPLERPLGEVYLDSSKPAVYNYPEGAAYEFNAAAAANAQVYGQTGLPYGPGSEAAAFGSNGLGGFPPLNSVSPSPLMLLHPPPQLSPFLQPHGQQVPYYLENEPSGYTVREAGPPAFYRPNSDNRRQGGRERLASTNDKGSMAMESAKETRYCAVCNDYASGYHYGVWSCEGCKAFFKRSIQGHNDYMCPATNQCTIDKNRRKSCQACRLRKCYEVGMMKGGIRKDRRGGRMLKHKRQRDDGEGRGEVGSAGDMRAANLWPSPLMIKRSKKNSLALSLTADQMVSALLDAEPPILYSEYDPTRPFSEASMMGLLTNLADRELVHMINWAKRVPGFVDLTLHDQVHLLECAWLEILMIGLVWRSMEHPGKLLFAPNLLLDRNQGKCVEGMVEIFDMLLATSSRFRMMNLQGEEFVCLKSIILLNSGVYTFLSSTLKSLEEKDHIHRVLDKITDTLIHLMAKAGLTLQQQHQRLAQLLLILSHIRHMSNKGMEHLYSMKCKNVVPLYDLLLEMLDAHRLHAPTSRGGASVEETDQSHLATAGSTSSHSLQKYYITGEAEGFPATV
Method in brief: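 VM7Luc4E2 cells (endogenous full-length ER-alpha, stable 4xERE-luciferase) were grown 5 days in phenol red-free medium with charcoal-stripped FBS, then exposed 22 h at 37C to compounds plus 0.1 nM (final) 17beta-estradiol; ONE-Glo luminescence read-out.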

[14] = qHTS assay to identify small molecule HDAC inhibitors (AID 1259364); further: top concentration of the series differs between compounds; nearly all actives have a fitted effect of over 45% in size
Method in brief: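 Wild-type HCT-116 cells were plated overnight, exposed to compounds for 2 h at 37 °C, then given HDAC-Glo class I/II luminogenic reagent for 30 min at room temperature before luminescence was read.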

[15] = qHTS assay to identify small molecule HDAC inhibitors - cell viability counter screen (AID 1259365)
Method in brief: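 After overnight seeding at 1,500 cells per well, wild-type HCT-116 cultures took up compounds in DMSO for 2hr at 37 C. Viable cell content came from luminescence with CellTiter-Glo.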

[16] = qHTS assay to identify small molecule agonists of the sonic hedgehog signaling (Shh) pathway - cell viability counter screen (AID 1259366); further: nearly all actives have a fitted effect of over 50% in size; further: potency means the concentration at half of the fitted maximal effect
Method in brief: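 Same-well cytotoxicity read. Gli1-Luc reporter 3T3 cells; compounds 24hr, 37C/5% CO2; CellTiter-Fluor fluorescence.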

[17] = qHTS assay to identify small molecule antagonists of the sonic hedgehog signaling (Shh) pathway - cell viability counter screen (AID 1259367); further: nearly all actives have a fitted effect of over 55% in size
Method in brief: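 Seed 3T3 Gli1-Luc cells at 2,000 per well; incubate 4 hr; add compound in DMSO, then conditioned medium; incubate at 37C with 5% CO2; add CellTiter-Fluor after 23 hr; read fluorescence 1 hr later.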

[18] = qHTS assay to identify small molecule phospholipidosis (PLD) inducers (AID 1259344; active means well fitted curve in the direction sought with a large enough effect; an effect the other way counts as inactive or inconclusive)
Method in brief: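 Quantitative HTS in HepG2: compound plus LipidTOX Red dye for 24 h, paraformaldehyde fixation with Hoechst 33342, widefield high-content imaging; amiodarone as positive and DMSO as negative control.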

[19] = molecular target: Androgen receptor (Homo sapiens) (UniProt P10275); assay: qHTS assay to identify small molecule antagonists of the androgen receptor (AR) signaling pathway using the MDA cell line in the presence of 0.5 nM R1881 (AID 1259243); further: nearly all actives have a fitted effect of over 50% in size
Sequence of Androgen receptor (Homo sapiens) (P10275 whole entry, looked up): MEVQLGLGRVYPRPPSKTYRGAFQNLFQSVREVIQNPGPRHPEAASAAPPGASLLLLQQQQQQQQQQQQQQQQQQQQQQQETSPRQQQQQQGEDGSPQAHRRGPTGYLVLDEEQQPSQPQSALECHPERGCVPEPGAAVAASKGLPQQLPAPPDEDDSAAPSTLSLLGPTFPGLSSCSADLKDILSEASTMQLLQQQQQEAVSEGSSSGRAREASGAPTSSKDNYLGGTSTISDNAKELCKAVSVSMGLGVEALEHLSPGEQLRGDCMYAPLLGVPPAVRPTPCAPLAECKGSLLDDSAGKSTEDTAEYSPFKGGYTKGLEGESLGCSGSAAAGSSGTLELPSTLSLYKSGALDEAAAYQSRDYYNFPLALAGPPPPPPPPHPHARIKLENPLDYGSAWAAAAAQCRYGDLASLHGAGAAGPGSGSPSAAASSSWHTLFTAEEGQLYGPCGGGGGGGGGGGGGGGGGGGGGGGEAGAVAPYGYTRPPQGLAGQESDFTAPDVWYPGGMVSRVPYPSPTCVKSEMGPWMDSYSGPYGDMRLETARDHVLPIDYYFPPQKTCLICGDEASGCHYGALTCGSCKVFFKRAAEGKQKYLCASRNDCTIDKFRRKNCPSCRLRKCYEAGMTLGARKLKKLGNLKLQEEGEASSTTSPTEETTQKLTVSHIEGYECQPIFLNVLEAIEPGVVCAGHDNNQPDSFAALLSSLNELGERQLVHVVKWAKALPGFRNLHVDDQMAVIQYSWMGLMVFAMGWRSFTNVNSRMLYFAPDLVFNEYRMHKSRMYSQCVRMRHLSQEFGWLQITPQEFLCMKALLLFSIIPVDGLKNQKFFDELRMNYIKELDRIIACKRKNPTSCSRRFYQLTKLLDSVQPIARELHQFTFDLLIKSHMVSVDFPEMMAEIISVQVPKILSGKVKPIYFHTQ
Method in brief: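 MDA-kb2 human breast carcinoma cells carrying an MMTV-luciferase reporter (AR- and GR-responsive) were plated, rested 5 hr at 37C, dosed with compounds, then stimulated with 0.5 nM R1881 (final) for 16 hr; luminescence was read after ONE-Glo.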

| Compound | Potency [1] | Potency [2] | Potency [3] | Potency [4] | Potency [5] | Potency [6] | Potency [7] | Potency [8] | Potency [9] | Potency [10] | Potency [11] | Potency [12] | Potency [13] | Potency [14] | Potency [15] | Potency [16] | Potency [17] | outcome [18] | Potency [19] |
| --- | --- | --- | --- | --- | --- | --- | --- | --- | --- | --- | --- | --- | --- | --- | --- | --- | --- | --- | --- |
| Cc1ccc(N)cc1C | inactive | inactive | inactive | inactive | inactive | inactive | inactive | inactive | inactive | inactive | inactive | inactive | inactive | inactive | inactive | inactive | inactive | – | – |
| O=NN1CCNCC1 | inactive | inactive | inactive | inactive | inactive | inactive | inactive | inactive | inactive | inactive | – | inactive | inactive | inactive | inactive | inactive | inactive | – | – |
| Brc1ccc(Oc2ccccc2)cc1 | inactive | inactive | inactive | inactive | inactive | inactive | inactive | inactive | inactive | inactive | – | inactive | inactive | – | inactive | inactive | inactive | – | – |
| CCOP(=O)(OCC)O/C(=C/Cl)c1ccc(Cl)cc1Cl | inactive | inactive | inactive | inactive | inactive | 24.5 µM (active) | – | inactive | inactive | inactive | inactive | inactive | 54.5 µM (active) | inactive | inactive | inactive | inactive | inactive | – |
| CN(C)c1ccc(N(C)C)cc1 | inactive | inactive | inactive | inactive | inactive | – | 34.8 µM (active) | inactive | inactive | inactive | – | inactive | 30.7 µM (active) | – | inactive | 24.4 µM (active) | inactive | – | – |
| COc1c(C(C)(C)C)cc([N+](=O)[O-])c(C)c1[N+](=O)[O-] | inactive | inactive | inactive | inactive | inactive | inactive | inactive | inactive | inactive | inactive | inactive | inactive | inactive | – | inactive | inactive | inactive | – | – |
| Clc1cc(C(Cl)(Cl)Cl)cnc1Cl | inactive | inactive | 34.7 µM (active) | inactive | inactive | – | – | inactive | inactive | inactive | inactive | – | inactive | inactive | inactive | inactive | inactive | – | – |
| CNC(C)Cc1ccccc1OC (configuration not stated) | inactive | inactive | inactive | inactive | inactive | inactive | inactive | inactive | inactive | – | – | inactive | inactive | inactive | inactive | inactive | inactive | inactive | – |
| O=C(O)C(F)(F)C(F)(F)C(F)(F)C(F)(F)C(F)(F)C(F)(F)C(F)(F)C(F)(F)C(F)(F)F | inactive | inactive | inactive | inactive | inactive | inactive | inactive | – | inactive | inactive | inactive | inactive | inactive | inactive | inactive | inactive | inactive | – | – |
| Cc1ccc2ccccc2c1 | inactive | inactive | inactive | inactive | inactive | inactive | inactive | inactive | inactive | inactive | inactive | inactive | inactive | inactive | inactive | inactive | inactive | – | inactive |
| COC(C)(C)CCC[C@H](C)C/C=C/C(C)=C/C(=O)OC(C)C | inactive | inactive | inactive | inactive | inactive | inactive | – | – | inactive | inactive | inactive | inactive | – | – | inactive | inactive | inactive | – | inactive |
| Cc1c(F)c(F)c(COC(=O)C2C(/C=C(\Cl)C(F)(F)F)C2(C)C)c(F)c1F (configuration not stated) | inactive | inactive | inactive | inactive | inactive | inactive | inactive | inactive | inactive | inactive | inactive | inactive | inactive | inactive | inactive | inactive | inactive | – | – |
| Cc1ccccc1C(=O)Nc1cccc(OC(C)C)c1 | inactive | inactive | inactive | inactive | inactive | – | inactive | inactive | inactive | inactive | inactive | inactive | inactive | inactive | inactive | inactive | inactive | – | inactive |
| [O-][Cl+]O | inactive | inactive | inactive | inactive | inactive | inactive | inactive | – | inactive | inactive | inactive | inactive | – | inactive | inactive | inactive | inactive | – | – |
